# Reference: paper PMC7862700, “An all-to-all approach to the identification of sequence-specific readers for epigenetic DNA modifications on cytosine”
# Legend:
# Experiment in all cases: DAPPL (digital affinity profiling via proximity ligation, sequencing); 10 mM Tris-HCl pH 7.5, 50 mM NaCl, 1 mM DTT, 4% glycerol, room temperature, 30 min; GST-TFs on glutathione beads, 16-mer random dsDNA library, 0.1% formaldehyde crosslink after washing; high values mean tight binding
# FLI1 = molecular target: T1, FLI1 (Homo sapiens, UniProt Q01543 1-452); conditions: protein: recombinant; tags: N-terminal GST; dsDNA, one strand shown
# T1 sequence: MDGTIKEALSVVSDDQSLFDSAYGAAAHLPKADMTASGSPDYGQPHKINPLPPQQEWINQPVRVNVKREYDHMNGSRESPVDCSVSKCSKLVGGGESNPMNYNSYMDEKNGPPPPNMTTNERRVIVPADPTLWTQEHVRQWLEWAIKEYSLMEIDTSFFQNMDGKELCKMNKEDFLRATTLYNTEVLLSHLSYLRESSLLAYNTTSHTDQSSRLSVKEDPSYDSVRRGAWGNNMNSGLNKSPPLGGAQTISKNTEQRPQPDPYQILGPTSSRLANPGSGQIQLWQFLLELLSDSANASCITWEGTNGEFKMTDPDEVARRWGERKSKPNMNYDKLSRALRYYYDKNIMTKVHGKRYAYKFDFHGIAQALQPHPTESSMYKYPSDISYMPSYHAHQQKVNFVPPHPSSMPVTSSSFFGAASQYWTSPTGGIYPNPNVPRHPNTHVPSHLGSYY
# Outline: (§1)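 Human transcription factors were made in yeast as GST fusions, captured on glutathione beads and barcoded with DNA. With a tag-only sample included, the pool was incubated with 200 nmole of a random double-stranded 16-mer DNA library in Tris/NaCl/DTT/glycerol buffer at room temperature for 30 min, then crosslinked with 0.1% formaldehyde after washing, ligated by proximity, amplified and sequenced. For binding signal, each hexamer's read frequency for a factor is divided by its frequency for the tag-only sample.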
# ELK1 = molecular target: T2, ELK1 (Homo sapiens, UniProt P19419 1-428); conditions: protein: recombinant; tags: N-terminal GST; dsDNA, one strand shown
# T2 sequence: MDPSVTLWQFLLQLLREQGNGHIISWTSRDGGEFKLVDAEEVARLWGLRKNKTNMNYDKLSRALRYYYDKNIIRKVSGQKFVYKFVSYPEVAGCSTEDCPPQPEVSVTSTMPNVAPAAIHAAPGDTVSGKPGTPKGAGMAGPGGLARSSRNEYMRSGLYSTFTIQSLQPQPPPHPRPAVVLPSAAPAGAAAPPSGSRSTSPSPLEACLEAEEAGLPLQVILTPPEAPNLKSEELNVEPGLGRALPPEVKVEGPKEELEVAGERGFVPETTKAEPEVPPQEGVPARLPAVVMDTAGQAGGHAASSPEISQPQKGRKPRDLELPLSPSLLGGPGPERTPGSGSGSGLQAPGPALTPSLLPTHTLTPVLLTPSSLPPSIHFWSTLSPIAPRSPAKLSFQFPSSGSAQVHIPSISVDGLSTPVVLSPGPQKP
# Outline: as §1
# GABPA = molecular target: T3, GABPA (Homo sapiens, UniProt Q06546 1-454); conditions: protein: recombinant; tags: N-terminal GST; dsDNA, one strand shown
# T3 sequence: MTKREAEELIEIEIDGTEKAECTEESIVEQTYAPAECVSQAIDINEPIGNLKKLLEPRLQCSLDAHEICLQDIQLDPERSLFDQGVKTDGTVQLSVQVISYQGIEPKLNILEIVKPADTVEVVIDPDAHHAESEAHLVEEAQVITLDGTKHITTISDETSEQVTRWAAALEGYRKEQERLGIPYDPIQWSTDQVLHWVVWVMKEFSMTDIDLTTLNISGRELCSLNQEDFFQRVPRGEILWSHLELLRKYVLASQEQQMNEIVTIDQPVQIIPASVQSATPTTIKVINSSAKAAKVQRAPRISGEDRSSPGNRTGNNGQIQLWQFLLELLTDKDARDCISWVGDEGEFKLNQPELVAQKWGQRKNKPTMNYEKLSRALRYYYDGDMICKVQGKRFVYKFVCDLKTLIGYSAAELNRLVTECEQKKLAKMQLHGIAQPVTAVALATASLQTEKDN
# Outline: as §1
# ERG = molecular target: T4, ERG (Homo sapiens, UniProt P11308 1-479); conditions: protein: recombinant; tags: N-terminal GST; dsDNA, one strand shown
# T4 sequence: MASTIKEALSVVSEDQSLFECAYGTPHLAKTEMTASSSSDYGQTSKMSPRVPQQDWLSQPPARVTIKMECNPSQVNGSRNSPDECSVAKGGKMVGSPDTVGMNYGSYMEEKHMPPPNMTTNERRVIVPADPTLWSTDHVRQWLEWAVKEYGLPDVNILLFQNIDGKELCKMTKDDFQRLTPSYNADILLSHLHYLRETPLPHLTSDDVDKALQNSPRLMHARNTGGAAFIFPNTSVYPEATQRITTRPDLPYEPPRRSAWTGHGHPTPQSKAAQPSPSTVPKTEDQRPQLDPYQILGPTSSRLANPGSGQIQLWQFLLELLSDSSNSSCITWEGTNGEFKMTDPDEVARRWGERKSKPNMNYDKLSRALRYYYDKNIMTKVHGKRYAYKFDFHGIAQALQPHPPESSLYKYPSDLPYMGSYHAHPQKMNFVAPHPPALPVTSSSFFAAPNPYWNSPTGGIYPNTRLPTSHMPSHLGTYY
# Outline: as §1
# ELF1 = ELF1 (Homo sapiens, UniProt P32519 1-619); conditions: protein: recombinant; tags: N-terminal GST; dsDNA, one strand shown
# ELF1, sequence (P32519 whole entry): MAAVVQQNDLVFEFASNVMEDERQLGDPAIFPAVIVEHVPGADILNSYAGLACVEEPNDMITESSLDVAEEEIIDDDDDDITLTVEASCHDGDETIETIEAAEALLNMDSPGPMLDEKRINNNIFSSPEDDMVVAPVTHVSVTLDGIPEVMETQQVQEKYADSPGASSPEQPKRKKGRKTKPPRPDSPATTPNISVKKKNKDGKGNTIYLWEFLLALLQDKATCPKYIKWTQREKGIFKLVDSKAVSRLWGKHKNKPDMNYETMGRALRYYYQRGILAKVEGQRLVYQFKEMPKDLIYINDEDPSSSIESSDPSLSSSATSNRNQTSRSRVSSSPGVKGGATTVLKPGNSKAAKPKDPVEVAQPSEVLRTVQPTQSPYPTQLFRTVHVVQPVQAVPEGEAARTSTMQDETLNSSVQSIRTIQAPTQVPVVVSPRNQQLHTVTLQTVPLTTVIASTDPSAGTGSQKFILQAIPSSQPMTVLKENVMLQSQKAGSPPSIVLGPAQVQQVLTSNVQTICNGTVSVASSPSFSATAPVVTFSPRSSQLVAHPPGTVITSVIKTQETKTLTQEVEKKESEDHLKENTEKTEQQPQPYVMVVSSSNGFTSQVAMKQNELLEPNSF
# Outline: as §1
# EHF = molecular target: T5, EHF (Homo sapiens, UniProt Q9NZC4 1-300); conditions: protein: recombinant; tags: N-terminal GST; dsDNA, one strand shown
# T5 sequence: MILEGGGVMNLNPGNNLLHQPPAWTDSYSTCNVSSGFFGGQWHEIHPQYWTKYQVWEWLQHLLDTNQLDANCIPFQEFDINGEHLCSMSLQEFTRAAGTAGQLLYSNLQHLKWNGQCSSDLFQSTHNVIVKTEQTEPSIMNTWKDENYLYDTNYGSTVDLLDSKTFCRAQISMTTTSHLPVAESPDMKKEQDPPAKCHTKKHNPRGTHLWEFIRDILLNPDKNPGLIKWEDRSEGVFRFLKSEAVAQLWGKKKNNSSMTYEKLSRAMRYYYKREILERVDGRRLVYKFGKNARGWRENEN
# Outline: as §1
# SPI1 = SPI1 (Homo sapiens, UniProt P17947 1-270); conditions: protein: recombinant; tags: N-terminal GST; dsDNA, one strand shown
# Outline: as §1
# SPIB = SPIB (Homo sapiens, UniProt Q01892 1-262); conditions: protein: recombinant; tags: N-terminal GST; dsDNA, one strand shown
# SPIB, sequence (Q01892 whole entry): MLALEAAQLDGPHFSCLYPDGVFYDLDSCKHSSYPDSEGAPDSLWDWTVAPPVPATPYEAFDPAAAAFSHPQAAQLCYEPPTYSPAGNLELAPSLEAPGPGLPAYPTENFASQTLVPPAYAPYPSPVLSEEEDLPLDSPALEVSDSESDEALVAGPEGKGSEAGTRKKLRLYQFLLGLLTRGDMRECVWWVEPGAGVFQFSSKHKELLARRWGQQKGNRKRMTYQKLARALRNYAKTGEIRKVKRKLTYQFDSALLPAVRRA
# Outline: as §1
# ELK3 = molecular target: T6, ELK3 (Homo sapiens, UniProt P41970 1-407); conditions: protein: recombinant; tags: N-terminal GST; dsDNA, one strand shown
# T6 sequence: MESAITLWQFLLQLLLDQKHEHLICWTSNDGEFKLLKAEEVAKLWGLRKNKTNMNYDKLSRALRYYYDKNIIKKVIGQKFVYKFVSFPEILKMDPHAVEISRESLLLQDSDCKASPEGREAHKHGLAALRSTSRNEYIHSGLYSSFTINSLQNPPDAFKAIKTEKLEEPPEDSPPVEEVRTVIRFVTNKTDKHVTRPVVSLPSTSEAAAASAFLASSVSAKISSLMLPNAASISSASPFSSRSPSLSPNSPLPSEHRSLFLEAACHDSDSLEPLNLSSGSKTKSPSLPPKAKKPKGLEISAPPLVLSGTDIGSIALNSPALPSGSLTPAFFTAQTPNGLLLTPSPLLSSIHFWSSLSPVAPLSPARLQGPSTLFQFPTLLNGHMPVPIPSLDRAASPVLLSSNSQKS
# Outline: as §1
# FEV = molecular target: T7, FEV (Homo sapiens, UniProt Q99581 1-238); conditions: protein: recombinant; tags: N-terminal GST; dsDNA, one strand shown
# T7 sequence: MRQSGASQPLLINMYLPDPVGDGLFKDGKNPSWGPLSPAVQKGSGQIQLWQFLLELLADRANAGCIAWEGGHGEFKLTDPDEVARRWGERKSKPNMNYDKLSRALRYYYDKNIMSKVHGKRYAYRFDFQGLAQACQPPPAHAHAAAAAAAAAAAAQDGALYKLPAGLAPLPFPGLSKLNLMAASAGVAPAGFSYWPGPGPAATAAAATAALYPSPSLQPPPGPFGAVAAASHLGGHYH
# Outline: as §1
# ETV5 = ETV5 (Homo sapiens, UniProt P41161 1-510); conditions: protein: recombinant; tags: N-terminal GST; dsDNA, one strand shown
# ETV5, sequence (P41161 whole entry): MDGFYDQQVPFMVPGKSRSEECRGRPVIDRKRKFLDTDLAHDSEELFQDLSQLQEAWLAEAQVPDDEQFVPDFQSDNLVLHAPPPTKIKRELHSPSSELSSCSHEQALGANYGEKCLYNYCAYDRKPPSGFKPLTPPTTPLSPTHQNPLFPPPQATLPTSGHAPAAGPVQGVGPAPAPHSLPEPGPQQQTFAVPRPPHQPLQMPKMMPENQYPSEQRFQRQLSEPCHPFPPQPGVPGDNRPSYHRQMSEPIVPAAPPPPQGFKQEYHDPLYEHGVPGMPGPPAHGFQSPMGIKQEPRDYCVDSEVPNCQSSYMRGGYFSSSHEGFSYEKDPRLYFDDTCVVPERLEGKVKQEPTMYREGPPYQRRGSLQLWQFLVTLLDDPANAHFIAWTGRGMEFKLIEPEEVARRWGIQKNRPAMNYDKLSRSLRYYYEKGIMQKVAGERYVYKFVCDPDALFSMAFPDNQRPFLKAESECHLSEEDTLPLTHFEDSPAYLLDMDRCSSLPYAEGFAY
# Outline: as §1
# HSF1 = HSF1 (Homo sapiens, UniProt Q00613 1-529); conditions: protein: recombinant; tags: N-terminal GST; chain copies: 3; dsDNA, one strand shown
# HSF1, sequence (Q00613 whole entry): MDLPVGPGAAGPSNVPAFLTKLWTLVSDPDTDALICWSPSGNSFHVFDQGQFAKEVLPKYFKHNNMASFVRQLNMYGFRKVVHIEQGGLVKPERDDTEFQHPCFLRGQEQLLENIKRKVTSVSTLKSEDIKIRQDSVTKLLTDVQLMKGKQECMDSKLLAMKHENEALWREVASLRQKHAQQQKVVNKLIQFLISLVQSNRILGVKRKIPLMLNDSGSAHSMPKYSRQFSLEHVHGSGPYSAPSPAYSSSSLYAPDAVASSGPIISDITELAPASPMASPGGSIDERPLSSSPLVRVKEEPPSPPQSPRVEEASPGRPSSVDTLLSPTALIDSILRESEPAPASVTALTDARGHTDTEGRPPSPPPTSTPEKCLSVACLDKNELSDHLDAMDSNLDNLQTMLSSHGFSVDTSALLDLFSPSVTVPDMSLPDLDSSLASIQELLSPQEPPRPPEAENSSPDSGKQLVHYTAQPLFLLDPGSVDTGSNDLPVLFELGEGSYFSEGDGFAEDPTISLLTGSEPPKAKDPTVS
# Outline: as §1
# SPIC = molecular target: T8, SPIC (Homo sapiens, UniProt Q8N5J4 1-248); conditions: protein: recombinant; tags: N-terminal GST; dsDNA, one strand shown
# T8 sequence: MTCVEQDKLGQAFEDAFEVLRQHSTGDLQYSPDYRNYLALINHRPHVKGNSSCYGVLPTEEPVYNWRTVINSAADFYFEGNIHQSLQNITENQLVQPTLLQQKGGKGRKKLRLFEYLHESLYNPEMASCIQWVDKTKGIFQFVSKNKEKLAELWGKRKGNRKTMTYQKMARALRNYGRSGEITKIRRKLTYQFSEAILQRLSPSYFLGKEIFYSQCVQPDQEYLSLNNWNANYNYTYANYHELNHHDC
# Outline: as §1
# ELF4 = ELF4 (Homo sapiens, UniProt Q99607 1-663); conditions: protein: recombinant; tags: N-terminal GST; dsDNA, one strand shown
# ELF4, sequence (Q99607 whole entry): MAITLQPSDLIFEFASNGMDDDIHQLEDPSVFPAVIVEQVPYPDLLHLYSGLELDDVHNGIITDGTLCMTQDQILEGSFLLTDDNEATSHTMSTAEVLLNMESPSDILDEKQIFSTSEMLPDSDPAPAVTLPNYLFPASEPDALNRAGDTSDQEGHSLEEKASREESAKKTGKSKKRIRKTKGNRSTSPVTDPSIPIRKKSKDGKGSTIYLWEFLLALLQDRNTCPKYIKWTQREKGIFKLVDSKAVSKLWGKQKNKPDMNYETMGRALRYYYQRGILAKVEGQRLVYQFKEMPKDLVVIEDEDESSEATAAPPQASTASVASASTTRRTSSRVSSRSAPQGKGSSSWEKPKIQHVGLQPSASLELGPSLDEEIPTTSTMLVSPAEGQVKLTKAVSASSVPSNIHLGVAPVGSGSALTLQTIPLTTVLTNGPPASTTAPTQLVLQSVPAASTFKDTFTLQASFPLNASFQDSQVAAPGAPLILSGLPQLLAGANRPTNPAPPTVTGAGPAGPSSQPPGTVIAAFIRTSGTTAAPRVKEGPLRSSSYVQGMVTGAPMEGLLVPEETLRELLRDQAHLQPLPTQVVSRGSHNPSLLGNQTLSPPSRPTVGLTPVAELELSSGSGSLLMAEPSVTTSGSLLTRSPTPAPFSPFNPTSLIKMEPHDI
# Outline: as §1
# ELK4 = molecular target: T9, ELK4 (Homo sapiens, UniProt P28324-2 1-405); conditions: protein: recombinant; tags: N-terminal GST; dsDNA, one strand shown
# T9 sequence: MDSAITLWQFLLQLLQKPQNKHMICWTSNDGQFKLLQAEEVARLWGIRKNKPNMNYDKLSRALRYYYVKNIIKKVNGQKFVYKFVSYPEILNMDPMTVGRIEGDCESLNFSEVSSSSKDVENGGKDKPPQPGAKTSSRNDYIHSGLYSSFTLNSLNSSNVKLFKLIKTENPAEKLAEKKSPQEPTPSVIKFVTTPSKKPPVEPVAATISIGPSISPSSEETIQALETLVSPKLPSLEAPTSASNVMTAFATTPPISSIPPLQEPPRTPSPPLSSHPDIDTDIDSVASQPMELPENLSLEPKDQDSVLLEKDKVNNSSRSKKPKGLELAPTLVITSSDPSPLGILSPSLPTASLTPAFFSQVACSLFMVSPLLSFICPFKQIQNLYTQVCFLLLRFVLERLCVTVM
# Outline: as §1
# ETV2 = molecular target: T10, ETV2 (Homo sapiens, UniProt O00321 1-342); conditions: protein: recombinant; tags: N-terminal GST; dsDNA, one strand shown
# T10 sequence: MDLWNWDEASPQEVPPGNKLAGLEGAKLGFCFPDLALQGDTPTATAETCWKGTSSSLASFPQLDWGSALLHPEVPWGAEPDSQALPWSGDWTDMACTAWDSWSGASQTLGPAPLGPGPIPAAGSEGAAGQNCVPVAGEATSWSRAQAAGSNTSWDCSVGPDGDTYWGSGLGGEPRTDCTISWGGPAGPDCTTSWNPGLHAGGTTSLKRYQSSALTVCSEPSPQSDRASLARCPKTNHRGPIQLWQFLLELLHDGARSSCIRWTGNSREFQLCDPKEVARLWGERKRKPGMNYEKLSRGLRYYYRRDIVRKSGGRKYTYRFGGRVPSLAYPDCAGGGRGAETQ
# Outline: as §1
# ELF3 = molecular target: T11, ELF3 (Homo sapiens, UniProt P78545 1-371); conditions: protein: recombinant; tags: N-terminal GST; dsDNA, one strand shown
# T11 sequence: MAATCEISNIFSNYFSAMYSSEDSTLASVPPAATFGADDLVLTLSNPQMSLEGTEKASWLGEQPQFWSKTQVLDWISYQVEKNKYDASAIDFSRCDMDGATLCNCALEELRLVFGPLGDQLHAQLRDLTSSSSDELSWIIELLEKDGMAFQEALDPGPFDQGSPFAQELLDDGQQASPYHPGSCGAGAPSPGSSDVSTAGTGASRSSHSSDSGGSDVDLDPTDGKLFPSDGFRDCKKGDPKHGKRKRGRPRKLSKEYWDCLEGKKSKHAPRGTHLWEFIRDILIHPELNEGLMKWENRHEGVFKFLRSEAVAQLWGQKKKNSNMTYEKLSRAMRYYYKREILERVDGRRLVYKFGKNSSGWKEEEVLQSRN
# Outline: as §1
# CRX = CRX (Homo sapiens, UniProt O43186 1-299); conditions: protein: recombinant; tags: N-terminal GST; dsDNA, one strand shown
# CRX, sequence (O43186 whole entry): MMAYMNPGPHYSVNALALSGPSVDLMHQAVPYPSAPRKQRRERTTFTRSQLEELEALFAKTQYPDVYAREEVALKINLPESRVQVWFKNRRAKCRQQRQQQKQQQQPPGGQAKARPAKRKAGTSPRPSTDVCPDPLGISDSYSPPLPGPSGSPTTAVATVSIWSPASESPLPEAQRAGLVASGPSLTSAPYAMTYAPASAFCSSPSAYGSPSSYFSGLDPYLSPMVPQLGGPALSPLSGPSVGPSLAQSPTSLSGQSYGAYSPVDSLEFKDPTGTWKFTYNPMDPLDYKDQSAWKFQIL
# Outline: as §1
# ETV1 = ETV1 (Homo sapiens, UniProt P50549 1-477); conditions: protein: recombinant; tags: N-terminal GST; dsDNA, one strand shown
# ETV1, sequence (P50549 whole entry): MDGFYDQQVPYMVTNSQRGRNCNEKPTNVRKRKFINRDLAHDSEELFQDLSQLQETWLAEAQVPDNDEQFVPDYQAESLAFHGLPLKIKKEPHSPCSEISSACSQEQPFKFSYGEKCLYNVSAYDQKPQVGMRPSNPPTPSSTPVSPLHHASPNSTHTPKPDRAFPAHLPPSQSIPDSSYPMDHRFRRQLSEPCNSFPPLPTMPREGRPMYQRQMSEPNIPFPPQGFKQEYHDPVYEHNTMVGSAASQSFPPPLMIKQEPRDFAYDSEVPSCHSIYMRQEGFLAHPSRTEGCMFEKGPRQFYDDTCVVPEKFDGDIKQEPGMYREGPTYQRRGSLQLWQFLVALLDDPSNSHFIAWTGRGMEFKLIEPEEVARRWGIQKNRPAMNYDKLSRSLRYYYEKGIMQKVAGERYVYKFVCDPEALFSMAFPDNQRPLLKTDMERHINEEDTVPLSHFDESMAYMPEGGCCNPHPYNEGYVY
# Outline: as §1
sequence,measurement,setting,value
ACTCCT,binding signal,FLI1,"1.67 fold enrichment (6-mer frequency, TF over GST control)"
same,binding signal,ELK1,"1.55 fold enrichment (6-mer frequency, TF over GST control)"
same,binding signal,GABPA,"1.45 fold enrichment (6-mer frequency, TF over GST control)"
same,binding signal,ERG,"1.45 fold enrichment (6-mer frequency, TF over GST control)"
same,binding signal,ELF1,"1.57 fold enrichment (6-mer frequency, TF over GST control)"
same,binding signal,EHF,"1.52 fold enrichment (6-mer frequency, TF over GST control)"
same,binding signal,SPI1,"1.42 fold enrichment (6-mer frequency, TF over GST control)"
same,binding signal,SPIB,"1.57 fold enrichment (6-mer frequency, TF over GST control)"
same,binding signal,ELK3,"1.5 fold enrichment (6-mer frequency, TF over GST control)"
same,binding signal,FEV,"1.47 fold enrichment (6-mer frequency, TF over GST control)"
same,binding signal,ETV5,"1.38 fold enrichment (6-mer frequency, TF over GST control)"
same,binding signal,HSF1,"1.36 fold enrichment (6-mer frequency, TF over GST control)"
same,binding signal,SPIC,"1.54 fold enrichment (6-mer frequency, TF over GST control)"
same,binding signal,ELF4,"1.59 fold enrichment (6-mer frequency, TF over GST control)"
same,binding signal,ELK4,"1.54 fold enrichment (6-mer frequency, TF over GST control)"
same,binding signal,ETV2,"1.38 fold enrichment (6-mer frequency, TF over GST control)"
same,binding signal,ELF3,"1.3 fold enrichment (6-mer frequency, TF over GST control)"
same,binding signal,CRX,"1.32 fold enrichment (6-mer frequency, TF over GST control)"
same,binding signal,ETV1,"1.41 fold enrichment (6-mer frequency, TF over GST control)"
